Each compound was assayed on Sporothrix schenckii ATCC 32286 (assay: growth inhibition relative to untreated control; higher = more growth inhibition (more antifungal activity), active = 80 or more; extreme values may be limits of the assay). Settings: 1 µM; 48 h.
How it was run: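 Each value is the percent growth inhibition compared with cells left untreated. Reference isolates were grown as yeast-form cells in brain heart infusion broth with 2% glucose for 7 days at 36°C, then exposed at 1 x 10^5 CFU/ml to library compounds at a final 1 μM for 48 h at 35°C in 5% CO2. Growth was inspected visually under an inverted light microscope and quantified by spectrophotometric readings, with runs in quadruplicate.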

Growth inhibition, inactive:
CC(C)(C)n1nc(Cc2ccc(F)c(Cl)c2)c2c(N)ncnc21 0%
O=C(Nc1ccc2c(c1)B(O)OC2)c1ccccc1C(F)(F)F 20.5%
CCCCc1ccc(C(=O)Nc2nccc3ccccc23)nc1 1%
c1ccc2c(c1)CN(CC1CC1)CC1(CCN(Cc3c[nH]c4cnccc34)CC1)O2 0%
CCn1cnc2c(Nc3cc(F)cc(F)c3)nc(C#N)nc21 3.75%
Nc1ncc(-c2ccc(C(F)(F)F)nc2)cc1-c1ccc(C(F)(F)F)nc1 11%
O=C(c1[nH]nc2c1CCCC2)N1CCN(Cc2ccc3c(c2)OCO3)CC1 16.2%
CNCCC(Oc1ccc(C(F)(F)F)cc1)c1ccccc1 (stereo unspecified) 2%
O=C(NCc1nnc2n1CCCCC2)c1ccc(-c2ccc(F)cc2)o1 0%
NCCN(C(=O)c1ccc(Cl)cc1Cl)c1ccc(OCc2ccc(Cl)cc2)cc1 7%
Nc1nccc2ccc(-c3ccc4nccn4c3)cc12 13.5%
NCC(=O)N1CCn2c(nc(-c3ccccc3)c2Nc2ccc3c(c2)OCO3)C1 0.5%
CCOc1ccccc1C(=O)Nc1cccc(-c2nc3ncccn3c2C)c1 12.2%
CC1CC1C(=O)NC1CCN(CC2(c3ccccc3)CCCCC2)CC1 (stereo unspecified) 20.5%
CN1CCCN(C(c2ccccc2)c2ccc(Cl)cc2)CC1 (stereo unspecified) 6.5%
CCCCN(CCCC)c1c(C#N)cc(S(=O)(=O)Nc2ccccc2)cc1C#N 23.8%
